Here are results for four compounds from PubChem BioAssay (EPA / NIEHS).

Assay [1] deals with Paired box protein Pax-6 (Homo sapiens) (UniProt P26367). The experiment in a line: ATG_Pax6_CIS: Attagene CIS-FACTORIAL HepG2 Assay for human Paired Box 6 (PAX6) (AID 2282956). The note with it: HepG2 CIS-FACTORIAL PAX6 reporter transcription, RNA readout; actives raise or lower the signal. The gist of the method: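 DMSO-referenced bidirectional fits of reporter mRNA fluorescence; HepG2 with transient cis-promoter MRTUs, 24 h post-dose, RT-PCR plus capillary electrophoresis detection.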

Assay [2] in a line: ATG_PXRE_CIS: Attagene CIS-FACTORIAL HepG2 Assay for human Pregnane X Receptor Element (PXRE) (AID 2282957). The conditions noted are these: HepG2 Attagene CIS-FACTORIAL PXRE reporter, mRNA; actives raise or lower the signal. The gist of the method:
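Bidirectional activity, baselined to DMSO, derived from reporter mRNA fluorescence (RT-PCR plus capillary electrophoresis) in HepG2 cells bearing cis-promoter reporter units, 24 h exposure.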

Assay [3] is described as follows: ATG_PPRE_CIS: Attagene CIS-FACTORIAL HepG2 Assay for human Peroxisome Proliferator-activated Response Element (PPRE) (AID 2282958). The note with it: HepG2 PPRE cis-element reporter, Attagene transcription factor profiling; actives raise or lower the signal. The gist of the method: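 Read-out: fluorescent reporter mRNA fragments resolved by capillary electrophoresis after RT-PCR. HepG2 cells carried transiently transfected PPRE-driven cis reporter constructs and were dosed for 24 h; gain or loss of signal fitted relative to DMSO.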

A short description of assay [4]: ATG_RORE_CIS: Attagene CIS-FACTORIAL HepG2 Assay for human RAR-related Orphan Receptor Element (RORE) (AID 2282959). The note with it: HepG2 Attagene cis-factorial RORE reporter, mRNA; actives raise or lower the signal. The gist of the method: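 Readout: fluorescent reporter mRNA by RT-PCR plus capillary electrophoresis, 24 h after dosing transfected HepG2 cells. Endogenous transcription factor activity on a cis promoter element is measured. Gain or loss of signal fitted against DMSO.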

Assay [5] is described as follows: ATG_Sox_CIS: Attagene CIS-FACTORIAL HepG2 Assay for human SRY-box transcription factor (SOX) (AID 2282960). The conditions noted are these: HepG2 Attagene cis-factorial SOX reporter, mRNA; actives raise or lower the signal. The gist of the method: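 Read-out: fluorescent RT-PCR products of SOX1-linked reporter transcripts resolved by capillary electrophoresis, fitted bidirectionally against DMSO. Transiently transfected HepG2 cells, 24 h after chemical exposure, endogenous transcription factor activity.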

The target in assay [6] is Transcription factor Sp1 (Homo sapiens) (UniProt P08047). The experiment in a line: ATG_Sp1_CIS: Attagene CIS-FACTORIAL HepG2 Assay for human Specificity Protein 1 (Sp1) (AID 2282961). The conditions noted are these: HepG2 Sp1 cis-reporter transcription, actives raise or lower the signal. The gist of the method:
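Read-out: fluorescence of 6-FAM-labeled, HpaI-digested RT-PCR products separated by capillary electrophoresis. HepG2 cells carried transfected cis-element reporter units and were exposed to chemicals for 24 h; gain or loss of signal fitted relative to DMSO.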

A short description of assay [7]: ATG_SREBP_CIS: Attagene CIS-FACTORIAL HepG2 Assay for human Sterol Regulatory Element Binding (SREBP) (AID 2282962). The note with it: HepG2 Attagene cis-factorial SREBP reporter, mRNA; actives raise or lower the signal. The gist of the method: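 In this cis-format assay, HepG2 liver cells express reporters controlled by promoter elements responsive to native transcription factors. Exposure lasts 24 h; reporter mRNA fluorescence from capillary electrophoresis gives the signal, fitted bidirectionally against DMSO.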

The target of assay [8] is Signal transducer and activator of transcription 3 (Homo sapiens) (UniProt P40763). Nature of the assay: ATG_STAT3_CIS: Attagene CIS-FACTORIAL HepG2 Assay for human Signal Transducer and Activator of Transcription 3 (STAT3) (AID 2282963). The note with it: HepG2, Attagene cis-factorial STAT3 reporter transcription; actives raise or lower the signal. The gist of the method:
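HepG2, MRTU-transfected, 24 h dosing. RNA → RT → PCR → FAM label → HpaI → CE. Bidirectional fit vs DMSO.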

The nature of assay [9]: ATG_TA_CIS: Attagene CIS-FACTORIAL HepG2 Assay for human TA Basal Promoter (AID 2282964). The note with it: HepG2 Attagene CIS-factorial TA basal promoter reporter; actives raise or lower the signal. The gist of the method: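 HepG2 cells transiently transfected with multiplexed cis-promoter reporter units, dosed 24 h. Reporter mRNA measured by RT-PCR, 6-FAM labelling, HpaI digestion and capillary electrophoresis; bidirectional fit versus DMSO baseline, serving as background control.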

Assay [10] is described as follows: ATG_TCF_b_cat_CIS: Attagene CIS-FACTORIAL HepG2 Assay for human T-Cell-Factor with beta-catenin (TCF/b-cat) (AID 2282965). The conditions noted are these: HepG2 TCF/beta-catenin cis-reporter transcription, actives raise or lower the signal. Summed up: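 HepG2 cells transiently transfected with multiple cis-promoter-regulated reporter transcription units, so endogenous transcription factor activity is measured. Reporter mRNA read 24 hours after dosing by RT-PCR, fluorescent labelling and capillary electrophoresis; bidirectional fitting against DMSO.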

A short description of assay [11]: ATG_TAL_CIS: Attagene CIS-FACTORIAL HepG2 Assay for human TAL Basal Promoter (AID 2282966).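 Also: background control endpoint measuring basal TAL promoter reporter mRNA not a specific factor.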 The conditions noted are these: HepG2 Attagene cis-factorial TAL promoter reporter; actives raise or lower the signal. Summed up: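 Human hepatoma HepG2 cells, transfected with promoter-regulated reporter units, were treated 24 h. Reporter transcript levels, measured through RT-PCR and capillary electrophoresis, were fitted for gain or loss relative to DMSO.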

Assay [12] is described as follows: ATG_TGFb_CIS: Attagene CIS-FACTORIAL HepG2 Assay for human Transforming Growth Factor (TGF) (AID 2282967). The conditions noted are these: HepG2 Attagene CIS TGFb reporter, mRNA transcription; actives raise or lower the signal. The gist of the method:
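HepG2 cells transiently transfected with cis-promoter-driven multiplexed reporter units; 24 h compound exposure. Reporter mRNA measured by RT-PCR, 6-FAM labeling, HpaI digestion and capillary electrophoresis; bidirectional fit versus DMSO baseline.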

Assay [13] can be described thus: ATG_VDRE_CIS: Attagene CIS-FACTORIAL HepG2 Assay for human Vitamin D Receptor Element (VDRE) (AID 2282968). The note with it: HepG2 VDRE cis-reporter transcription, actives raise or lower the signal. Summed up:
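Steps: transfect HepG2 with multiple reporter transcription units; dose chemicals 24 h; isolate RNA; RT-PCR; label with 6-FAM primer extension; HpaI digest; capillary electrophoresis. Curves fitted both directions against DMSO.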

Assay [14] has as its target Estrogen receptor (Homo sapiens) (UniProt P03372). Nature of the assay: ATG_ERa_TRANS: Attagene TRANS-FACTORIAL HepG2 Assay for human Estrogen Receptor alpha (ERa) (AID 2282970; active = hit-call score of the fitted dose curve at least 0.9, where 1 is the maximum). The conditions noted are these: HepG2 Attagene TRANS ERa GAL4 reporter, mRNA. The gist of the method:
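Signal derives from fluorescence of labelled reporter PCR fragments separated by capillary electrophoresis. HepG2 cells transiently carrying multiple GAL4-UAS reporter units were treated 24 hours, and induction above DMSO baseline was fitted as activity.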

For assay [15], the target named is X-box-binding protein 1 (Homo sapiens) (UniProt P17861). Nature of the assay: ATG_Xbp1_CIS: Attagene CIS-FACTORIAL HepG2 Assay for human X-box Binding Protein 1 (XBP1) (AID 2282972). The conditions noted are these: HepG2 XBP1 cis-element reporter, Attagene multiplex; actives raise or lower the signal. Summed up: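 Changes in reporter transcript abundance, read by RT-PCR and capillary electrophoresis, reflect endogenous transcription factor activity. Transfected HepG2 cells received compound for 24 hours; DMSO defined baseline for bidirectional analysis.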

Assay [16] is described as follows: ATG_GAL4_TRANS: Attagene TRANS-FACTORIAL HepG2 Assay for GAL4 (Internal Marker) (AID 2282976; active = hit-call score of the fitted dose curve at least 0.9, where 1 is the maximum). The note with it: HepG2 Attagene TRANS GAL4 internal marker reporter. Summed up: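 Liver HepG2 line bearing multiplexed GAL4-UAS reporter constructs; 24 h chemical treatment. Transcripts were quantified as fluorescent fragments on capillary electrophoresis after RT-PCR and HpaI cut, with activity fitted upward from DMSO.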

The target in assay [17] is Estrogen-related receptor gamma (Homo sapiens) (UniProt P62508). Nature of the assay: ATG_ERRg_TRANS: Attagene TRANS-FACTORIAL HepG2 Assay for human Estrogen-Related Receptor gamma (ERRg) (AID 2282977; active = hit-call score of the fitted dose curve at least 0.9, where 1 is the maximum;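 also: hits increase reporter signal over DMSO so potencies reflect activators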). The conditions noted are these: HepG2 Attagene TRANS reporter, ERRg transactivation. The gist of the method:
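Exogenous NR-Gal4 chimera activity measured as reporter transcript induction after 24 h in transiently transfected HepG2 cells. RNA reverse-transcribed, PCR-amplified, 6-FAM-labelled and resolved by capillary electrophoresis; increase over DMSO baseline.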

The nature of assay [18]: ATG_M_19_TRANS: Attagene TRANS-FACTORIAL HepG2 Assay for M19 Transcription Factor (Internal Marker) (AID 2282974; active = hit-call score of the fitted dose curve at least 0.9, where 1 is the maximum). The note with it: HepG2 Attagene TRANS-FACTORIAL M19 internal marker reporter. The gist of the method:
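24 h chemical exposure of transiently transfected HepG2 (MRTU library). RNA → oligo(dT) RT → PCR → 6-FAM labelling → HpaI cut → CE fluorescence. Positive-direction fit vs DMSO baseline; background internal-marker readout.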

For assay [19], the target named is Nuclear receptor subfamily 1 group I member 3 (Homo sapiens) (UniProt Q14994). The experiment in a line: ATG_CAR_TRANS: Attagene TRANS-FACTORIAL HepG2 Assay for human Constitutive Androstane Receptor (CAR) (AID 2282969; active = hit-call score of the fitted dose curve at least 0.9, where 1 is the maximum;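 also: activators raise reporter mRNA above DMSO so AC50 marks induction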). The conditions noted are these: HepG2 Attagene TRANS-FACTORIAL CAR reporter. The gist of the method:
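Steps: transient transfection of HepG2 with multiple GAL4-UAS reporter units; 24 h compound incubation; RNA isolation, RT-PCR, 6-FAM primer extension, HpaI digest; capillary electrophoresis. Gain-of-signal relative to DMSO negative control.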

For assay [20], the target named is Steroid hormone receptor ERR1 (Homo sapiens) (UniProt P11474). Nature of the assay: ATG_ERRa_TRANS: Attagene TRANS-FACTORIAL HepG2 Assay for human Estrogen-Related Receptor alpha (ERRa) (AID 2282971; active = hit-call score of the fitted dose curve at least 0.9, where 1 is the maximum). The conditions noted are these: HepG2 Attagene TRANS reporter, ERRa transactivation. Summed up: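 Signal gain relative to DMSO for an ERRa-Gal4 chimeric receptor, read as reporter mRNA by RT-PCR/capillary electrophoresis. Human HepG2 liver cells, transient multiplex reporter transfection, 24 h chemical exposure.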

Results filed as inconclusive are left out. Active and inactive are the calls of the source. The calls were made as follows, unless noted: active = hit-call score of the fitted dose curve at least 0.9, where 1 is the maximum; inactive = score below 0.9.

Chain of X-box-binding protein 1 (Homo sapiens) (P17861 whole entry, looked up): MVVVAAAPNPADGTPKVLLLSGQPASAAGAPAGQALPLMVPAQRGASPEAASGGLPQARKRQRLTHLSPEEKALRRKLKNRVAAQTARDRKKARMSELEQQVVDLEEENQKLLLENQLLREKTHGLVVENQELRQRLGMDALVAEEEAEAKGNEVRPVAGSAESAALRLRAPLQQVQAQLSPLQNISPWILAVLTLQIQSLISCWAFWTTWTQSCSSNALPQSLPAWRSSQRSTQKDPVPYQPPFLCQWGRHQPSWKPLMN
Chain of Estrogen receptor (Homo sapiens) (P03372 whole entry, looked up, the tested form may be a part): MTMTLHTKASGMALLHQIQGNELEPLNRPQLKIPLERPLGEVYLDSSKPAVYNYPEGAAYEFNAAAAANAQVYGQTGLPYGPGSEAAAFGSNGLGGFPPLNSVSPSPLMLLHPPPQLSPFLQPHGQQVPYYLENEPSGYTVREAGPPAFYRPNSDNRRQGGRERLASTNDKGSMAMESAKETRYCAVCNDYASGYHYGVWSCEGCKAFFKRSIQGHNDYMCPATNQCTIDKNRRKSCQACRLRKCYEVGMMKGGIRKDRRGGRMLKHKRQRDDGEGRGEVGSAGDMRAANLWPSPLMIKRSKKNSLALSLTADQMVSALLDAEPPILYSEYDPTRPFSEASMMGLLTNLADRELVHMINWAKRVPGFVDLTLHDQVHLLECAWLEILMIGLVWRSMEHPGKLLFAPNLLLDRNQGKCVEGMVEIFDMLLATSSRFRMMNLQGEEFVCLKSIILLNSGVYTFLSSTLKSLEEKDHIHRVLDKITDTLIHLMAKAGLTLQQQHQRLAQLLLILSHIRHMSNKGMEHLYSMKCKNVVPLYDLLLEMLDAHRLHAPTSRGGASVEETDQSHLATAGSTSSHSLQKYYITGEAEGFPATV
Chain of Paired box protein Pax-6 (Homo sapiens) (P26367 whole entry, looked up): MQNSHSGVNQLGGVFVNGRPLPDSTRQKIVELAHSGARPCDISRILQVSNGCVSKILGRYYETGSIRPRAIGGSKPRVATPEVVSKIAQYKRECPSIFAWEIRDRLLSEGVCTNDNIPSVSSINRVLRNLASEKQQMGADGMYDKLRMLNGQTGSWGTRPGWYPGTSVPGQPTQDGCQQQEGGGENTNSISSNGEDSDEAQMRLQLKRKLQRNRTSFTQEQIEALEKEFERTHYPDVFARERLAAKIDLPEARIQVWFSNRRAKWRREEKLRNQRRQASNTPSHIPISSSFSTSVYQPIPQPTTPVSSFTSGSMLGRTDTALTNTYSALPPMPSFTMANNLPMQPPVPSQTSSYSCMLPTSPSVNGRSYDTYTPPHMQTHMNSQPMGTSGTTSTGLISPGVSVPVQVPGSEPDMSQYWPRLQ
Chain of Transcription factor Sp1 (Homo sapiens) (P08047 whole entry, looked up): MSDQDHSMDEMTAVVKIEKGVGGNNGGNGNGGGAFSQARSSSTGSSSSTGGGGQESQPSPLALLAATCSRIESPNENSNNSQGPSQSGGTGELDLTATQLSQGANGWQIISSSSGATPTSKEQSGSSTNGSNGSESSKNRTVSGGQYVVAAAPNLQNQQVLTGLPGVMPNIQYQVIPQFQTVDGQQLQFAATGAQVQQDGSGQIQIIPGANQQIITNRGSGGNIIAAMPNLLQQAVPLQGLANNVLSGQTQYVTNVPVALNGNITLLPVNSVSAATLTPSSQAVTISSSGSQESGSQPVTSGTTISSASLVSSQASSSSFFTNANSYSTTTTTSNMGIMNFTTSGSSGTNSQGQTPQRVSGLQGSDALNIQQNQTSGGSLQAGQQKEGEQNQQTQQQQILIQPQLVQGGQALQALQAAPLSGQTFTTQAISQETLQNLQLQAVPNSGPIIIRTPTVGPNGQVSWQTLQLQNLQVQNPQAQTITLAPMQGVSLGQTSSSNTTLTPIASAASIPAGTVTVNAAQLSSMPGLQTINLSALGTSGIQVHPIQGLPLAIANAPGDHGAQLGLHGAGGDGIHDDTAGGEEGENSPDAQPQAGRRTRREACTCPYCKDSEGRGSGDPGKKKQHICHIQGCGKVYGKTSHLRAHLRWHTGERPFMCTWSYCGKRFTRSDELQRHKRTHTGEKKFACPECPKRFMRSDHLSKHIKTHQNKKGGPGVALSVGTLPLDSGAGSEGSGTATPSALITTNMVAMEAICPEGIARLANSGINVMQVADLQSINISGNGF
Chain of Signal transducer and activator of transcription 3 (Homo sapiens) (P40763 whole entry, looked up): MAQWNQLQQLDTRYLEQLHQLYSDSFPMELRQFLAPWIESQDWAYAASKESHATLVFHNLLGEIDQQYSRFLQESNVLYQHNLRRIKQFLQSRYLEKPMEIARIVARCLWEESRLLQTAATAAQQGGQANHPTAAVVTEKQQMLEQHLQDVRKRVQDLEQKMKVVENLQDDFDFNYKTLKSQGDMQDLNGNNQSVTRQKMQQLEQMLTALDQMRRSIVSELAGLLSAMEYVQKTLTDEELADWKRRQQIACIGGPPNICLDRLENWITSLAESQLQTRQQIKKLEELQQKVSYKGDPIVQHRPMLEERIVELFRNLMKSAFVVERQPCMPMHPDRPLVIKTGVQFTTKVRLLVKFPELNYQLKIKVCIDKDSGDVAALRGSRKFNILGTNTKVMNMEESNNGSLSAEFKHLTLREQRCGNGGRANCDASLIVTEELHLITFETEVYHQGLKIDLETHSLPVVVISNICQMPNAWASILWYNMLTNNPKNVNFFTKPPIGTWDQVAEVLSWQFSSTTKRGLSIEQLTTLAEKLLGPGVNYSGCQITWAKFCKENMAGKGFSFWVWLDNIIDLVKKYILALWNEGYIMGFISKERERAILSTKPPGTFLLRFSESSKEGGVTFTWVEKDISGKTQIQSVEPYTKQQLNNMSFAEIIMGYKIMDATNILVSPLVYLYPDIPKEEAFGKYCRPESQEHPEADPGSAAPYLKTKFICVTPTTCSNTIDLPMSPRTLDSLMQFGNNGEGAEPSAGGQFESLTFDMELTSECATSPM
Chain of Estrogen-related receptor gamma (Homo sapiens) (P62508 whole entry, looked up, the tested form may be a part): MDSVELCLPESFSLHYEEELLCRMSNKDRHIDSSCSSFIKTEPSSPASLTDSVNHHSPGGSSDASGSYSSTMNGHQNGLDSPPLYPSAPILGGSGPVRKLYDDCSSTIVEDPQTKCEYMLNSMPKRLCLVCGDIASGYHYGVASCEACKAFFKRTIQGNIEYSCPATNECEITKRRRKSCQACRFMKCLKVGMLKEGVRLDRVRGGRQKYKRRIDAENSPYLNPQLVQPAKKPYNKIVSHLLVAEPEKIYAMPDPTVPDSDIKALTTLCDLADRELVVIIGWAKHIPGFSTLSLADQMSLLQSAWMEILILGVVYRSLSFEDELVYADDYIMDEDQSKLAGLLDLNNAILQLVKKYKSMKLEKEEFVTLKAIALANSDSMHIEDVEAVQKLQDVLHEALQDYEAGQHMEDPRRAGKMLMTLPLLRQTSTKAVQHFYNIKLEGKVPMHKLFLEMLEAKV
Chain of Nuclear receptor subfamily 1 group I member 3 (Homo sapiens) (Q14994 whole entry, looked up, the tested form may be a part): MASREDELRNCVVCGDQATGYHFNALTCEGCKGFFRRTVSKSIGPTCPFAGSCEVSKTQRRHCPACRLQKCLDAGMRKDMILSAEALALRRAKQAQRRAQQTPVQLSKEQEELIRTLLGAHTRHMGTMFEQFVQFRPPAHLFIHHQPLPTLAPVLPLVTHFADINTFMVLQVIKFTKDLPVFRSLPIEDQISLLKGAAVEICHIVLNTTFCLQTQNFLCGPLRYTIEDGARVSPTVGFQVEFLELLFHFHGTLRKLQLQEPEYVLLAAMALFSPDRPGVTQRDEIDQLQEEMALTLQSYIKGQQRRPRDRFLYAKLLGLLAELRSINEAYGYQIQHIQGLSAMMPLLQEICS
Chain of Steroid hormone receptor ERR1 (Homo sapiens) (P11474 whole entry, looked up, the tested form may be a part): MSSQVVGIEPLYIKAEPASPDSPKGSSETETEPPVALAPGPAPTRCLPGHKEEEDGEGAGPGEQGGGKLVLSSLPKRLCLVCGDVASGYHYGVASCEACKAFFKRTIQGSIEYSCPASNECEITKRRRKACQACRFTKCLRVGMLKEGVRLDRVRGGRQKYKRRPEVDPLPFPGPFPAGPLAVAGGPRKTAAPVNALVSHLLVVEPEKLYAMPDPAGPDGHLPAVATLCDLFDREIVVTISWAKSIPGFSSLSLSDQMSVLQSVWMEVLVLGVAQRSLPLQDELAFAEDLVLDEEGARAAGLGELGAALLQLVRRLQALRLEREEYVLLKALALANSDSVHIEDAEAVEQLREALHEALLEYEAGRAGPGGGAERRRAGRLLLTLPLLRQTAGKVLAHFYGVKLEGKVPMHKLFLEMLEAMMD

The AC50 is the midpoint of the concentration-response curve, whichever way the signal moves. Consider `Nc1ccc(Oc2ccc(N)c(N)c2)cc1`, for which the compound was classed as inactive in assay [1], in [2], in assay [5], in assay [6], in assay [7] and in [8]. In addition, the compound was called inactive in [9], in [10], in assay [11], in [12], in assay [13] and in assay [14]. The call in assay [15], in assay [16] and in assay [17] was inactive. Also, the results for the half-maximal activity concentration (AC50) in assay [3] and in assay [4] were 58.4 µM (active) and 27.5 µM (active), respectively.
On to `CC(C)(Oc1ccc(C2CC2(Cl)Cl)cc1)C(=O)O` (stereo not drawn), for which the result in assay [1], in assay [4], in assay [5], in [6], in assay [7] and in [8] was inactive. Also, the compound was classed as inactive in assay [9], in [10], in [11], in [12], in assay [13] and in assay [14]. For the same compound, the result in assay [15], in assay [18] and in assay [16] was inactive. Also, the AC50 in assay [2] is 41.1 µM (active); in assay [3] it was 48.3 µM (active).
In the case of `CC1=NN(c2cc(S(=O)(=O)O)ccc2Cl)C(=O)C1N=Nc1ccccc1` (stereo not drawn), the outcome in [1], in assay [2], in assay [3], in assay [4], in assay [5] and in assay [6] was inactive. Moreover, the call in assay [7], in [8], in assay [9], in [10], in [11] and in assay [12] was inactive. The outcome in [13], in assay [15], in assay [18] and in assay [16] was inactive.
As to `CCCCC(CC)COC(=O)c1ccccc1O` (stereo not drawn), the compound was classed as inactive in [1], in [3], in [4], in assay [5], in assay [6] and in assay [7]. The outcome in assay [8], in assay [9], in assay [10], in assay [11], in [12] and in assay [13] was inactive. Besides, the result in assay [19], in assay [20], in [15] and in [17] was inactive. The AC50 in assay [2] is 15.3 µM (active); in assay [14] it was 50 µM (active).
